# Screening data: PubChem, Pan Lab, Icahn School of Medicine at Mount Sinai
# RBX1-CUL1 inh – inhibitors of human ROC1-CUL1 ubiquitin ligase activity; E3 ubiquitin-protein ligase RBX1 (Homo sapiens) + Cullin-1 (Homo sapiens), P62877+Q13616; inhibition, % at 10 µM; in vitro K48 di-Ub FRET, acceptor:donor ratio, 45 min; 140,000 compounds, 0.6% hits; in the data active = inhibition above about 25%
# Numbers without * were called inactive. The full list was thinned out, with hits kept by preference.
SMILES,RBX1-CUL1 inh
COc1ccc(/C=C2/SC(=S)N(CC(=O)O)C2=O)c(OC)c1OC,5
C1=CC2c3c(ccc4ccccc34)NC(c3cccc4ccccc34)C2C1 (configuration not stated),-6
NS(=O)(=O)c1ccc(-c2ccc(/C=C3/C(=O)NN(c4cccc(F)c4)C3=O)o2)cc1,44*
COc1ccc(OC2CCN(C(C)=O)CC2)c(C(=O)NCCCSC)c1,3
Cc1ccc(C(=O)COC(=O)c2ccc3c(c2)C(=O)N(C2CCCCC2)C3=O)cc1,-5
CCOc1cc(C2C3=C(CC(C)(C)CC3=O)N(CCOC)C3=C2C(=O)CC(C)(C)C3)cc(Cl)c1OCC(=O)Nc1ccccc1,-5
COc1ccc(OC)c2c(OC)c3ccccc3c(OC)c12,52*
O=C1NC(=S)N(c2cccc(Cl)c2Cl)C(=O)/C1=C/c1cn(Cc2ccc3ccccc3c2)c2ccccc12,-15
CC1OC(OC(=O)c2ccc([N+](=O)[O-])cc2)CC(NC(=O)C(F)(F)F)C1OC(=O)c1ccc([N+](=O)[O-])cc1 (configuration not stated),-3
CN=C1CC=CC=C(C(=O)/C=C/c2ccccc2)C1=O,84*
N=C(CC(=O)/C=C/c1ccco1)C(F)(F)F,9
COc1cccc2c1Oc1nc(-c3ccccc3)nc(SCC(=O)Nc3ccccc3)c1C2,-6
CC(C)c1nn2c(N)c(C=C3C=C(Br)C=CC3=O)c(=O)nc2s1,2
CCC1CN(CCNC(=O)c2ccc(C)cc2)Cc2cc(OC)ccc2O1 (configuration not stated),7
O=C(c1sc2cc(Cl)ccc2c1Cl)N1CCN(c2cccc(Cl)c2)CC1,-15
COC(=O)C1C(C(C)=O)=NN(c2ccccc2)C1C(=O)OC (configuration not stated),3
Cc1ccc(OCCCCCN2CCNCC2)cc1,0
Cc1ccc(NC(=O)c2ccc(CN3CCCCC3)cc2)c(C)c1,-3
CCc1ccc(N2NC(=O)/C(=C\c3cccs3)C2=O)cc1,5
C=CCn1c(SCC(=O)Nc2ccc(OC)cc2OC)nc2sc3c(c2c1=O)CCCC3,-5
COCc1ccc(C(=O)Nc2ccc(-c3nc(CNC(=O)c4cc(CC(C)C)on4)c(C)o3)cc2)o1,-6
c1ccc2cc(N3CCCCC3)ncc2c1,65*
COC(=O)c1c(C)sc(-c2c(-c3cccc(Cl)c3)[nH]c3c2c(=O)[nH]c(=O)n3C)c1O,28*
O=C(Nc1ccc(N2CCCC2)c(Cl)c1)c1cccc2ccccc12,2
NC(=O)c1c(F)cccc1-c1cccc(-c2ccn[nH]2)c1,9
SMILES,RBX1-CUL1 inh
CCOC(=O)COc1cc(Cl)c(/C=C2\C(=O)N(CCC#N)N=C2C)cc1OCC,-12
C#CCOc1ccc(/C=C2\C(=O)N(c3ccc(S(N)(=O)=O)cc3)N=C2C(F)(F)F)cc1OCC,-1
Cc1cc2nc3s/c(=C/c4ccc(-c5ccc(Cl)cc5)o4)c(=O)n3c2cc1C,-6
COc1cc(/C=C2/C(=O)N(c3cccc(Cl)c3)N=C2C)ccc1OC(=O)c1cccs1,-9
N#CC1=C(c2ccncc2)c2ccc(N)cc2OC1N (configuration not stated),-9
O=S(=O)(Nc1cc(Sc2nnnn2-c2ccccc2)c(O)c2ccccc12)c1ccccc1,5
OCC1(Cc2ccccc2)CCN(Cc2cccnc2)CC1,-3
CC12CC3(C)CC(C)(C1)CC(C(=O)NCC(=O)Nc1ccc(F)cc1F)(C2)C3,8
O=C(CSc1nc2scc(-c3ccco3)c2c(=O)n1-c1ccccc1)c1ccc(F)cc1,97*
COc1ccc(-c2nc3c(c(SCC(=O)Nc4ccccc4OC)n2)Cc2cccc(C)c2O3)cc1,3
CCOc1cc(C2C(C(=O)c3cc4ccccc4o3)C(=O)C(=O)N2c2nnc(SCc3cccc4ccccc34)s2)ccc1O (configuration not stated),23
Cc1cccc2c(CC(=O)Nc3ccccc3F)noc12,1
O=C1NN(c2ccc(Cl)c(Cl)c2)C(=O)/C1=C/c1ccc(Cl)cc1Cl,13
O=c1/c(=C/c2ccc(N3CCOCC3)o2)sc2n1C(c1ccc(F)cc1)C1=C(N=2)c2ccccc2CC1 (configuration not stated),0
COC(=O)c1cccc(-c2ccc(/C=C3/C(=O)NN(c4cccc(Cl)c4)C3=O)o2)c1,11
CC(C)(C)c1ccc(C(=O)NCCc2c[nH]c3ccccc23)cc1,-1
C#CCNC(=O)C[n+]1c2ccccc2n2nc3c(cc21)c1cccc2cccc3c21,0
Cc1ccc(Cl)cc1-n1nnc(C(=O)Nc2ccccc2F)c1C,1
Cc1ccc2nc(SCc3cccc4ccccc34)nc(C)c2c1,1
Cc1ccc2c(c1)C(C)(C)OC2=O,2
CCCCOc1cccc(NC(=O)c2ccco2)c1,-5
CCOC(=O)C1=C(C)N=c2s/c(=C\c3cc(OC)ccc3OC)c(=O)n2C1c1ccc(OC)cc1 (configuration not stated),3
CC1N=C2N=C(NC(=O)c3ccc[n+](C)c3)NC(=O)C2N(C(=O)c2ccc[n+](C)c2)C1C (configuration not stated),2
Cc1ccc(NS(=O)(=O)c2ccccc2)c(O)c1,11
COc1ccc(-c2ccc(/C=C(/C#N)S(=O)(=O)c3ccccc3)o2)cc1,29*
SMILES,RBX1-CUL1 inh
O=C1NN(c2ccccc2)C(=O)/C1=C/c1cc(Cl)cc(Cl)c1OCCCOc1ccc(Cl)cc1,11
CC(C)c1ccc(N2C(=O)/C(=C/c3ccc(O)cc3)C(=O)NC2=S)cc1,0
CCCCCCCCCCOc1ccc(C2=N/C(=C\c3ccc(C)cc3)C(=O)O2)cc1,3
COc1cccc(-c2ccc3c(N)c(C(=O)Nc4ccc(C)cc4)sc3n2)c1,6
CC(=O)Oc1cccc(/C=C2/C(=O)NN(c3cccc(Cl)c3)C2=O)c1,26*
Cc1ccc(NC(=O)CSc2nnc(-c3ccccc3Cl)n2N)c(C)c1,-10
Cc1sc(NC(=O)C2C3CCC(C3)C2C(=O)O)c(C(N)=O)c1-c1ccccc1 (configuration not stated),3
O=C(O)c1cc(NC2(c3ccccc3)C(=O)c3ccccc3C2=O)ccc1Cl,-2
CCOc1cc(CNc2ccc(O)cc2)cc(Cl)c1OCc1ccc(Cl)cc1,86*
CC(=O)NS(=O)(=O)c1ccc(-c2ccc(C=C3C(=O)NC(=S)NC3=O)o2)cc1,41*
CCCc1nn2c(N)c(C=C3C=C(Br)C=CC3=O)c(=O)nc2s1,-3
N#C/C(=C\C=C(/Cl)c1ccccc1)C(N)=O,38*
CCOc1cccc(CNc2ccc(O)cc2)c1OCc1ccc(Cl)cc1Cl,53*
CC(=O)N(C1=C(N2CCCC2)C(=O)c2ccccc2C1=O)c1ccc(F)cc1,5
COc1cccc2cccc(NC(C)=O)c12,-1
O=c1[nH][nH]c(=O)n1-c1ccc(Cl)cc1,-1
COC(=O)C1C(=N)OC2=C(C(=O)CCC2)C1c1cccnc1 (configuration not stated),4
CSc1c(C#N)c(N)nc2c(N=Nc3ccc(S(N)(=O)=O)cc3)c(N)nn12,84*
O=C1C2C(c3ccc(Br)cc3)OC3(C(=O)c4ccccc4C3=O)C2C(=O)N1c1cccc([N+](=O)[O-])c1 (configuration not stated),59*
CCC1CCc2nc3sc(C(=O)Nc4ccc(Cl)cc4Cl)c(N)c3cc2C1 (configuration not stated),-15
Cn1c(Cc2ccccc2)nn(CN2CCC3(CC2)OCCO3)c1=S,-6
C=CCc1cc(/C=C2/SC(=S)N(c3ccccc3)C2=O)cc(OC)c1O,0
COc1ccc(S(=O)(=O)Nc2ccc(O)c3ccccc23)cc1,-6
CCCCC1(C)OC(=O)C(=Cc2ccc3c(c2)OCO3)C(=O)O1 (configuration not stated),-5
